MOR-DOR ag-1: agonists of OPRM1-OPRD1 heterodimerization, primary screen, cell-based, luminescence; Mu-type opioid receptor (Homo sapiens) + Delta-type opioid receptor (Homo sapiens), …; cells; activation, % at 9.3 µM; 340,000 compounds, 0.3% hits
HTR5A inv ag: HTR5A inverse agonists in luminescence cell assay, primary screen, counter-screen for OPRM1-OPRD1 heterodimer inverse agonist project, full-deck HTS; 5-hydroxytryptamine receptor 5A (Homo sapiens), P47898; HTR5A cell line, inverse agonism; inhibition, % at 9.3 µM; 340,000 compounds, 0.083% hits; AID 504634, 2011; in the data active = inhibition mostly above about 23%, no sharp cut-off; inactive = mostly below about 18%
Target sequence (P47898 whole entry, looked up): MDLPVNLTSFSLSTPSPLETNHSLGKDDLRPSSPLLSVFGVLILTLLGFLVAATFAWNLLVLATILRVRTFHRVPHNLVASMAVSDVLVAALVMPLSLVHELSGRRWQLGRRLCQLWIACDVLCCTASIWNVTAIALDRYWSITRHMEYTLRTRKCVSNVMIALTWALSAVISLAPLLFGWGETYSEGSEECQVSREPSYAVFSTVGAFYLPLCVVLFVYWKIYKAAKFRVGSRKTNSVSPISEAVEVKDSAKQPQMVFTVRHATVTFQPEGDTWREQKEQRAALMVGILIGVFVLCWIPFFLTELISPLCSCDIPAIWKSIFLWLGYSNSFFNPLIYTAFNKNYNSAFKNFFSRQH
MOR-DOR inv ag: inverse agonists of MOR-DOR heterodimerization, primary screen, cell-based, luminescence | Mu-type opioid receptor (Homo sapiens) + Delta-type opioid receptor (Homo sapiens), … | cell-based MOR-DOR heterodimer luminescence, inverse agonism | inhibition, % at 9.3 µM | 340,000 compounds, 0.21% hits; in the data active = inhibition above about 22%, passing the limit was not always enough
MsrA inhibitor: bovine MsrA enzyme inhibitors, primary screen, biochemical, absorbance, HTS. 360,000 compounds, 0.75% hits. inhibition, % at 15.5 µM. purified bovine MsrA, absorbance read-out. AID 651718, 2012. Methionine sulfoxide reductase A (Bos taurus); in the data active = inhibition above about 4.5%
MsrA act: bovine MsrA enzyme activators, primary screen, biochemical, absorbance, HTS; purified bovine MsrA, absorbance read-out; activation, % at 10.6 µM; 360,000 compounds, 0.3% hits; in the data active = activation above about 7.5%
HTR5A ag ctr: HTR5A agonists in luminescence cell assay, primary screen, counter-screen for OPRM1-OPRD1 heterodimer agonist project, full-deck HTS; cell-based; activation, % at 9.3 µM; 340,000 compounds, 0.61% hits; AID 504692, 2011; in the data active = activation mostly above about 9.5%, no sharp cut-off; inactive = mostly below about 7.6%
MOR-DOR ag-2: OPRM1-OPRD1 heterodimerization promoters, counter-screen for HTR5A agonist project, cell-based, luminescence | shares compounds with HTR5A ag ctr | U2OS counter-screen cells, complementation luminescence, 3 h | activation, % at 9.3 µM | 800 compounds, 13% hits | AID 504913, 2011
HTR5A ag conf: HTR5A agonists, retest of hits, confirmation, cell-based, luminescence | shares compounds with HTR5A ag ctr | HTR5A agonist cell assay | activation, % at 9.3 µM | 800 compounds, 17% hits; in the data active = activation above about 17%
Each line names hits and unclear results; the compound was inactive in the other large screens (follow-up assays come after a bar, where shown). Compounds with a hit are over-represented: about 1.9% of the library has one in this group of screens. Cut-off read from the data, not from the text of the source, unless noted: active = activation above about 18%; inactive = the rest.

N#C/C(=C\c1ccco1)C(=O)Nc1ccc(S(N)(=O)=O)cc1	none
C[C@@H]1COc2cccc(NCCO)c2S(=O)(=O)N1	none (no result: MOR-DOR ag-1, HTR5A inv ag, MOR-DOR inv ag, MsrA act, HTR5A ag ctr)
COCCN1C(=O)[C@H]2C[C@@]13O[C@H](C1CCCCC1)N=C3CC1c3ccccc3C[C@@]12C (stereo not given in full)	none (no result: MOR-DOR ag-1, HTR5A inv ag, MOR-DOR inv ag, MsrA act, HTR5A ag ctr)
COCCCNC(=O)C[C@H]1C[C@@]2(C(=O)OC)C(=C[C@H](C(C)(C)C)O[C@@H]2C)N(CCC2=CCCCC2)C1=O	none (no result: MOR-DOR ag-1, HTR5A inv ag, MOR-DOR inv ag, MsrA act, HTR5A ag ctr)
OC(CN1CCN(c2cccc(Cl)c2)CC1)c1ccc(F)cc1 (stereo not given)	HTR5A ag ctr 19 | MOR-DOR ag-2 inactive | HTR5A ag conf 27
COC(=O)C1=C(C)N(C)C(=NCc2ccc(C(F)(F)F)cc2)NC1c1ccc(F)cc1 (stereo not given)	none (no result: MOR-DOR ag-1, HTR5A inv ag, MOR-DOR inv ag, MsrA act, HTR5A ag ctr)
CCc1c(-c2cccc(OC)c2)ncn1CCc1ccccc1OC	none (no result: MOR-DOR ag-1, HTR5A inv ag, MOR-DOR inv ag, MsrA act, HTR5A ag ctr)
CCC(=O)c1ccccc1OCC(=O)Nc1c(C)cccc1C	HTR5A ag ctr 16 | MOR-DOR ag-2 inactive | HTR5A ag conf inactive
O=C(Nc1nnc(SCC(=O)N2CCOCC2)s1)C1CC(=O)N(c2ccccc2)C1 (stereo not given)	HTR5A ag ctr 17 | MOR-DOR ag-2 32 | HTR5A ag conf inactive
COc1ccc(NC(=S)N/N=C2\CC(C)(C)Oc3ccc(OC)cc32)cc1	HTR5A ag ctr 19 | MOR-DOR ag-2 inactive | HTR5A ag conf inactive
O=C(c1cccc(Cl)c1)N(Cc1cccs1)C1CCS(=O)(=O)C1 (stereo not given)	none
O=C(CCc1c[nH]c2ccccc12)Nc1ccc(Nc2cccnc2)cc1	none (no result: MOR-DOR ag-1, HTR5A inv ag, MOR-DOR inv ag, MsrA act, HTR5A ag ctr)
COc1ccccc1-c1cc(C(F)(F)F)nc(N2CCN(c3ccccc3)CC2)n1	none
Cc1cc(C)cc([C@H]2C[C@]34CN(Cc5ccccc5)S(=O)(=O)[C@H]3C[C@H]2O4)c1	none (no result: MOR-DOR ag-1, HTR5A inv ag, MOR-DOR inv ag, MsrA act, HTR5A ag ctr)
Cc1ccc2[nH]c(=O)c3cc(C(=O)N(CCCOC(C)C)Cc4ccco4)sc3c2c1	HTR5A ag ctr 27 | MOR-DOR ag-2 inactive | HTR5A ag conf inactive
CCCCCCCCN1C(=O)[C@@H](CC(=O)NCCCOCCCC)C[C@@]2(C(=O)OC)C1=C[C@H](C(C)(C)C)O[C@@H]2C	none (no result: MOR-DOR ag-1, HTR5A inv ag, MOR-DOR inv ag, MsrA act, HTR5A ag ctr)
O=C(NCCO)C(=O)NCC1OCCCN1S(=O)(=O)c1cccs1 (stereo not given)	none
C/C(=N/NS(=O)(=O)c1ccc(Br)cc1)c1ccc(NC(=O)c2ccc(C)o2)cc1	HTR5A ag ctr 17 | MOR-DOR ag-2 inactive | HTR5A ag conf inactive
O=C(CNc1cccc(C(F)(F)F)c1)Nc1cccc(S(=O)(=O)N2CCCC2)c1	HTR5A ag ctr 19 | MOR-DOR ag-2 inactive | HTR5A ag conf inactive
CN(CCc1ccccn1)C(=O)[C@@H](Cc1ccccc1)NC(=O)[C@H]1O[C@@H](n2ccc(=O)[nH]c2=O)[C@H](O)[C@@H]1O	none (no result: MOR-DOR ag-1, HTR5A inv ag, MOR-DOR inv ag, MsrA act, HTR5A ag ctr)
O=C(c1ccc(Cl)c(S(=O)(=O)N2CCCC2)c1)N1CCN(c2ccccc2F)CC1	HTR5A ag ctr 21 | MOR-DOR ag-2 inactive | HTR5A ag conf inactive
O=C(c1ccc(Cl)c(S(=O)(=O)N2CCOCC2)c1)N1CCN(c2ccccc2F)CC1	none
COC(=O)[C@]12C[C@H](CC(=O)NCc3cccs3)C(=O)N(Cc3ccc4c(c3)OCO4)C1=C[C@H](COCc1ccccc1)O[C@@H]2C	none (no result: MOR-DOR ag-1, HTR5A inv ag, MOR-DOR inv ag, MsrA act, HTR5A ag ctr)
CCn1c(N2CCN(C(=S)NCCc3ccccc3)CC2)nc2ccccc21	HTR5A ag ctr 31 | MOR-DOR ag-2 inactive | HTR5A ag conf 30
Cc1cc(O)cc(=O)n1-c1cc(F)c(F)c(F)c1	none (no result: MOR-DOR ag-1, HTR5A inv ag, MOR-DOR inv ag, MsrA act, HTR5A ag ctr)
CCN(CC)S(=O)(=O)c1cccc(C(=O)N/N=C(\C)c2cccs2)c1	none
CCOc1cccc(NCc2cc3c(C(C)(C)C)nn(-c4ccccc4)c3[nH]c2=O)c1	none
O=C(c1ccc(Cl)c(S(=O)(=O)N2CCCC2)c1)N1CCN(c2ncccn2)CC1	HTR5A ag ctr 20 | MOR-DOR ag-2 inactive | HTR5A ag conf inactive
CC(C(=O)NC1C=CS(=O)(=O)C1)N1C(=O)/C(=C/c2cccc(Cl)c2)SC1=S (stereo not given)	HTR5A ag ctr 15 | MOR-DOR ag-2 38 | HTR5A ag conf inactive
Fc1ccc(C(c2nnnn2C2CCCC2)N2CCN(Cc3ccccc3)CC2)cc1 (stereo not given)	HTR5A ag ctr 18 | MOR-DOR ag-2 inactive | HTR5A ag conf inactive
COC(=O)[C@]12C[C@H](CC(=O)NCC34CC5CC(CC(C5)C3)C4)C(=O)N(Cc3ccccc3)C1=C[C@H](C(C)(C)C)O[C@@H]2C	none (no result: MOR-DOR ag-1, HTR5A inv ag, MOR-DOR inv ag, MsrA act, HTR5A ag ctr)
COc1cccc(S(=O)(=O)NCc2ccc(C(=O)Nc3cccc(Cl)c3)cc2)c1	HTR5A ag ctr 19 | MOR-DOR ag-2 inactive | HTR5A ag conf inactive
C/C=C/C=[N+](\[O-])C(C)/C(=N/O)c1ccc(F)cc1 (stereo not given)	HTR5A ag ctr 17 | MOR-DOR ag-2 inactive | HTR5A ag conf inactive
O=C(N[C@H](C(=O)N1CCC[C@H]1C(=O)NC1CCCC1)c1ccccc1)C1CC1	none (no result: MOR-DOR ag-1, HTR5A inv ag, MOR-DOR inv ag, MsrA act, HTR5A ag ctr)
O=C(c1ccc(Cl)c(S(=O)(=O)NCc2ccccc2)c1)N1CCN(c2ccccn2)CC1	HTR5A ag ctr 21 (no result: MsrA inhibitor) | MOR-DOR ag-2 inactive | HTR5A ag conf inactive
Cn1cc(S(=O)(=O)NCc2cccs2)c(=O)n(C)c1=O	HTR5A ag ctr 19 | MOR-DOR ag-2 inactive | HTR5A ag conf inactive
CN(C)c1cccc(C(=O)NCC2CCCO2)c1 (stereo not given)	HTR5A ag ctr 20 | MOR-DOR ag-2 inactive | HTR5A ag conf inactive
O=C(COc1cccc2ccccc12)Nc1ccc(Cl)cc1C(=O)O	HTR5A ag ctr 45 | MOR-DOR ag-2 inactive | HTR5A ag conf 46
Brc1cccc(CN2CCN(c3ncc(Cc4ccccc4)cn3)CC2)n1	none (no result: MOR-DOR ag-1, HTR5A inv ag, MOR-DOR inv ag, MsrA act, HTR5A ag ctr)
Cn1c(NC(=O)Cc2cccs2)cc(=O)n(C)c1=O	HTR5A ag ctr 19 | MOR-DOR ag-2 inactive | HTR5A ag conf inactive
CCCCCCCCCCCCCCCC[n+]1ccc(/C=N/O)cc1	HTR5A ag ctr 26 | MOR-DOR ag-2 inactive | HTR5A ag conf inactive
C=CCNc1cccc2c1S(=O)(=O)N[C@@H](C)CO2	none (no result: MOR-DOR ag-1, HTR5A inv ag, MOR-DOR inv ag, MsrA act, HTR5A ag ctr)
COC(=O)C(CC(C)C)N(Cc1ccc(Br)cc1)S(=O)(=O)CCl (stereo not given)	none (no result: MOR-DOR ag-1, HTR5A inv ag, MOR-DOR inv ag, MsrA act, HTR5A ag ctr)
CCn1c(N2CCN(S(=O)(=O)c3ccc(Cl)cc3)CC2)nc2ccccc21	HTR5A ag ctr 16 | MOR-DOR ag-2 inactive | HTR5A ag conf inactive
Cc1ccccc1S(=O)(=O)N1C(c2ccc(Cl)c(Cl)c2)CC=C(C(=O)O)C1c1cccc(Br)c1 (stereo not given)	none (no result: MOR-DOR ag-1, HTR5A inv ag, MOR-DOR inv ag, MsrA act, HTR5A ag ctr)
